Measurements published in ChEMBL document CHEMBL2218924, “A broad activity screen in support of a chemogenomic map for kinase signalling research and drug discovery” (Biochem J, 2013).

Target: T1, Testis-specific serine/threonine-protein kinase 2 (Homo sapiens) (UniProt Q96PF2)
T1 sequence (whole entry): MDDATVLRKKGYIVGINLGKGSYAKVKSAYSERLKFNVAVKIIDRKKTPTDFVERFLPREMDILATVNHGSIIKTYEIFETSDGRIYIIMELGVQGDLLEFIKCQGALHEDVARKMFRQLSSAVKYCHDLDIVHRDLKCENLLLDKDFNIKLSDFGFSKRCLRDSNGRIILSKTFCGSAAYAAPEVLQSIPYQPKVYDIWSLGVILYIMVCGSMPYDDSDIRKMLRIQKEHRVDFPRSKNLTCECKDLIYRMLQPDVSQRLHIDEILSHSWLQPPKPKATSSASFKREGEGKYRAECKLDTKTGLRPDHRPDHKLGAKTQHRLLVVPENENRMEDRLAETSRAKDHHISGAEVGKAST
Conditions: at 1 µM

Row | SMILES | residual activity
1 | CO[C@H]1C[C@@H]2CC[C@@H](C)[C@@](O)(O2)C(=O)C(=O)N2CCCC[C@H]2C(=O)O[C@H]([C@H](C)C[C@@H]2CC[C@@H](O)[C@H](OC)C2)CC(=O)[C@H](C)/C=C(\C)[C@@H](O)[C@@H](OC)C(=O)[C@H](C)C[C@H](C)/C=C/C=C/C=C/1C | 90%
2 | COc1cc2nccc(Oc3ccc(NC(=S)NC(=O)c4ccccc4C)cc3)c2cc1OC | 94%
3 | c1ccc2c(-c3ccncc3)c[nH]c2c1 | 100%
4 | Cc1cc(Nc2nc(-c3ccccc3)nc3ccccc23)n[nH]1 | 96%
5 | CC#CC(=O)Nc1cc2c(Nc3ccc(F)c(Cl)c3)ncnc2cn1 | 87%
6 | O=c1cc(-c2cccc3c2Sc2ccccc2S3)oc(N2CCOCC2)c1 | 112%
7 | O=C1C(Cl)=C(N2C(=O)CCC2=O)C(=O)c2ccccc21 | 84%
8 | Cc1cncc2cccc(S(=O)(=O)N3CCCN(C(=O)CN)C[C@H]3C)c12 | 80%
9 | COc1cc2ncnc(Nc3ccc(NC(=O)c4ccccc4)cc3)c2cc1OC | 106%
10 | O=C1NC(=O)/C(=C\c2ccc3nccnc3c2)S1 | 90%
11 | COc1ccc(S(=O)(=O)N(CCO)c2ccccc2CN(C)C/C=C/c2ccc(Cl)cc2)cc1 | 101%
12 | CCOC(=O)c1c(C)[nH]c(/C=C2\C(=O)Nc3ccccc32)c1C | 90%
13 | CC(=O)c1ccc(N2CCOCC2)cc1O | 89%
14 | N#C/C(=C1/Nc2ccccc2S1)c1ccnc(NCCc2cccnc2)n1 | 82%
15 | O=c1cc(N2CCOCC2)oc2c1ccc1ccccc12 | 95%
16 | O=[N+]([O-])c1ccc(-c2nc(-c3ccc(F)cc3)c(-c3ccncc3)[nH]2)cc1 | 100%
17 | Nc1ncnc2c1cnn2-c1ccccc1 | 93%
18 | Nc1n[nH]c2nnc(-c3c(-c4ccccc4)nn4ccccc34)cc12 | 104%
19 | Oc1ccc(Nc2nc(-c3ccc(Cl)cc3)cs2)cc1 | 101%
